Laboratory results from the supplement of paper PMC12808144.
Values without a mark were called inactive.

system: Mel-DCC-11-R; test: cell viability relative to DMSO control (fraction of DMSO control); higher = less cytotoxic, active = 0.8 or less; conditions: 1 µM; 120 h; vemurafenib co-treatment 8 µM
Procedure, shortened: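 Three cell types were screened against 315 approved anti-cancer drugs from TargetMol, acoustically pre-spotted in 384-well plates at 1 µM in duplicate over 120 h: NHEM-hTERT immortalized melanocytes (2500/well), patient-derived Mel-DCC-11 and its resistant subline Mel-DCC-11-R (both 1500/well), all in 40 µl per well. The subline was tested alone and with 8 µM of its selecting drug. Viability, measured by luminescence, was normalised to vehicle controls and averaged across duplicates, with ATPlite 1step as the readout.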

SMILES | cell viability
NC(=O)NO [Hydroxyurea] | 0.655 (active)
COc1ccc2cc3[n+](cc2c1OC)CCc1cc2c(cc1-3)OCO2 [Berberine] | 0.918
COC(=O)[C@]12CCC(C)(C)C[C@H]1[C@H]1C(=O)C=C3[C@@]4(C)C=C(C#N)C(=O)C(C)(C)[C@@H]4CC[C@@]3(C)[C@]1(C)CC2 [Bardoxolone Methyl] | 0.578 (active)
COC(=O)N[C@@H](C)CNc1nccc(-c2cn(C(C)C)nc2-c2cc(Cl)cc(NS(C)(=O)=O)c2F)n1 [Encorafenib] | 0.74 (active)
CCc1cc2c(cc1N1CCC(N3CCOCC3)CC1)C(C)(C)c1[nH]c3cc(C#N)ccc3c1C2=O [Alectinib] | 0.888
Nc1ncn([C@@H]2O[C@H](CO)[C@@H](O)[C@H]2O)c(=O)n1 [Mylosar] | 0.745 (active)
CC(=O)c1c(C)c2cnc(Nc3ccc(N4CCNCC4)cn3)nc2n(C2CCCC2)c1=O.O=S(=O)(O)CCO [Palbociclib Isethionate] | 1.19
CCCCc1nc2cc(/C=C/C(=O)NO)ccc2n1CCN(CC)CC [Pracinostat] | 0.453 (active)
CC(C)(CO)c1cc2cc(NC(=O)C3(c4ccc5c(c4)OC(F)(F)O5)CC3)c(F)cc2n1C[C@@H](O)CO | 1.07
CCOc1cc2ncc(C#N)c(Nc3ccc(OCc4ccccn4)c(Cl)c3)c2cc1NC(=O)/C=C/CN(C)C [Neratinib] | 0.643 (active)
CCN(CC)CCOc1ccc2c(c1)C(=O)c1cc(OCCN(CC)CC)ccc1-2.Cl.Cl [Tilorone dihydrochloride] | 1.15
C[C@@H]1O[C@@H](O[C@H]2[C@H](Oc3cc(O)c4c(c3)O[C@H](c3ccc(O)cc3)CC4=O)O[C@H](CO)[C@@H](O)[C@@H]2O)[C@H](O)[C@H](O)[C@H]1O [Naringin] | 1.19
COc1cc(NS(C)(=O)=O)ccc1Nc1c2ccccc2nc2ccccc12 [Amsacrine] | 0.539 (active)
CCCS(=O)(=O)Nc1ccc(F)c(C(=O)c2c[nH]c3ncc(-c4ccc(Cl)cc4)cc23)c1F [Vemurafenib] | 0.905
COc1cc2ncnc(Nc3ccc(F)c(Cl)c3)c2cc1NC(=O)/C=C/CN1CCCCC1 [Dacomitinib] | 0.911
CS(=O)(=O)c1ccc(C2=C(c3ccccc3)C(=O)OC2)cc1 [Rofecoxib] | 0.825
COC(=O)c1ccc2c(c1)NC(=O)/C2=C(\Nc1ccc(N(C)C(=O)CN2CCN(C)CC2)cc1)c1ccccc1 [Nintedanib] | 0.803
Cl.N=C1CCCN1Cc1[nH]c(=O)[nH]c(=O)c1Cl [Tipiracil hydrochloride] | 0.877

SMILES | cell viability
CC1(COc2ccc3c(c2)ncn3-c2ccc3cccc(N4CCC(N)CC4)c3n2)COC1 [Crenolanib] | 1.35
COc1c2occc2cc2ccc(=O)oc12 [8-Methoxypsoralen] | 1.19
C=CC(=O)Nc1cc(Nc2nccc(-c3cn(C)c4ccccc34)n2)c(OC)cc1N(C)CCN(C)C.CS(=O)(=O)O [Osimertinib mesylate] | 0.744 (active)
COC(=O)N[C@H](C(=O)N1CC2(CC2)C[C@H]1c1ncc(-c2ccc3c(c2)C(F)(F)c2cc(-c4ccc5nc([C@@H]6[C@H]7CC[C@H](C7)N6C(=O)[C@@H](NC(=O)OC)C(C)C)[nH]c5c4)ccc2-3)[nH]1)C(C)C [Ledipasvir] | 0.51 (active)
C[C@H]1O[C@@H](n2cc(F)c(=O)[nH]c2=O)[C@H](O)[C@@H]1O [Doxifluridine] | 1.21
N#CC1(c2ccc(NC(=O)c3cccnc3NCc3ccncc3)cc2)CCCC1 [Apatinib] | 1.13
CN(C)C/C=C/C(=O)Nc1cc2c(Nc3ccc(F)c(Cl)c3)ncnc2cc1O[C@H]1CCOC1.O=C(O)/C=C\C(=O)O.O=C(O)/C=C\C(=O)O [Afatinib Dimaleate] | 0.766 (active)
CCNC(=O)[C@@H]1CCCN1C(=O)[C@H](CCCN=C(N)N)NC(=O)[C@H](CC(C)C)NC(=O)[C@@H](CC(C)C)NC(=O)[C@H](Cc1ccc(O)cc1)NC(=O)[C@H](CO)NC(=O)[C@H](Cc1c[nH]c2ccccc12)NC(=O)[C@H](Cc1cnc[nH]1)NC(=O)[C@@H]1CCC(=O)N1 [Leuprorelin Acetate] | 0.919
CCc1cn([C@H]2C[C@H](O)[C@@H](CO)O2)c(=O)[nH]c1=O [Edoxudine] | 0.802
Cn1nnc(-c2ccc(-c3ccc(N4C[C@H](CO)OC4=O)cc3F)cn2)n1 [Torezolid] | 0.663 (active)
CC(C)(C)c1nc(-c2cccc(NS(=O)(=O)c3c(F)cccc3F)c2F)c(-c2ccnc(N)n2)s1 [Dabrafenib] | 0.894
[Cl][Pt+2][Cl] [Cisplatin] | 1.28
Cl.NNc1nncc2ccccc12 [Hydralazine hydrochloride] | 1.19
COc1cc2nccc(Oc3ccc(NC(=O)Nc4cc(C)on4)c(Cl)c3)c2cc1OC [Tivozanib] | 1.08
CC[C@]1(O)C[C@@H]2C[N@@](CCc3c([nH]c4ccccc34)[C@@](C(=O)OC)(c3cc4c(cc3OC)N(C)[C@H]3[C@@](O)(C(=O)OC)[C@H](OC(C)=O)[C@]5(CC)C=CCN6CC[C@]43[C@@H]65)C2)C1.O=S(=O)(O)O [Vinblastine sulfate] | 0.252 (active)
CO[C@H]1C(=O)[C@]2(C)[C@@H](OC)C[C@H]3OC[C@@]3(OC(C)=O)[C@H]2[C@H](OC(=O)c2ccccc2)[C@]2(O)C[C@H](OC(=O)[C@H](O)[C@@H](NC(=O)OC(C)(C)C)c3ccccc3)C(C)=C1C2(C)C [Cabazitaxel] | 0.565 (active)
CC1(C)CCC(C)(C)c2cc(NC(=O)c3ccc(C(=O)O)cc3)ccc21 [Tamibarotene] | 1.21
CC[C@]1(O)C[C@H]2CN(CCc3c([nH]c4ccccc34)[C@@](C(=O)OC)(c3cc4c(cc3OC)N(C=O)[C@H]3[C@@](O)(C(=O)OC)[C@H](OC(C)=O)[C@]5(CC)C=CCN6CC[C@]43[C@@H]65)C2)C1.O=S(=O)(O)O [Vincristine sulfate] | 0.242 (active)
